This note sets out measurements from PubChem BioAssay (NCATS).

Values joined by “and” are separate entries in the source; they are usually repeats but may differ in a detail not shown here. Identical values can stand only once. Results filed as inconclusive are left out. Values without a mark were called inactive. Active and inactive are the calls of the source. Calls come from the whole dose curve; as a rule, active = well fitted cell-killing curve with a large enough effect in the repeat runs; inconclusive = weak or mixed curves; inactive = flat fitted curve, though single readings scatter.
% is set by controls: 0 for no effect and ±100 for the full control effect; potency is the fitted concentration of half-maximal effect.

The nature of this experiment: qHTS assay for small molecule agonists of the antioxidant response element (ARE) signaling pathway measured by Nrf2-dependant transcriptional activity - cell viability counter screen (AID 720653). The note with it: ARE-bla HepG2 viability, CellTiter-Glo ATP luminescence, 16 h; max response: hits give low values. The text has this:
National Center for Advancing Translational Sciences [NCATS] NIH Chemical Genomics Center [NCGC] U.S. Environmental Protection Agency [EPA] National Institutes of Environmental Health Sciences [NIEHS] National Toxicology Program [NTP] Assay Overview: Oxidative stress has been implicated in the pathogenesis of a variety of diseases ranging from cancer to neurodegeneration. The antioxidant response element (ARE) signaling pathway plays an important role in the amelioration of oxidative stress. The CellSensor ARE-bla HepG2 cell line (Invitrogen) can be used for analyzing the Nrf2/antioxidant response signaling pathway. Nrf2 (NF-E2-related factor 2) and Nrf1 are transcription factors that bind to AREs and activate these genes. The CellSensor ARE-bla HepG2 cell line contains a beta-lactamase reporter gene under control of the Antioxidant Response Element (ARE) stably integrated into HepG2 cells. The activation of the report gene under culture conditions can be detected by fluorescence intensity. The cytotoxicity of the compounds against the ARE-bla HepG2 cell line was quantified by measuring the intracellular ATP content.
Assay Protocol Summary: ARE-bla HepG2 cells were dispensed at 2,000 cells/5 ul/well in 1536-well black wall/clear bottom plates using a Multidrop Combi (ThermoFisher Scientific, Waltham, MA) dispenser. After the assay plates were incubated at 37C/5% CO2 for 5 hrs, 23 nL of compounds dissolved in DMSO, positive controls or DMSO only was transferred to the assay plate by a pintool work station (Kalypsys, San Diego, CA). The plates were incubated at 37C/5% CO2 for 16 hrs. After 1 uL of LiveBLAzer B/G FRET substrate was added using a Flying Reagent Dispenser (FRD) (Aurora Discovery, San Diego, CA), the assay plates were incubated at room temperature for 2 hrs. The fluorescence intensity was measured by an Envision (PerkinElmer, Shelton, CT) plate reader. Cell viability using CellTiter Glo viability assay (Promega, Madison, WI) was also measured by adding 4 ul/well of CellTiter-Glo reagent into the same assay plate using a FRD. After 30 min incubation at room temperature, the luminescence intensity in the plates was measured using a ViewLux (PerkinElmer) plate reader.
On the technique in general: In qHTS, concentration-response curves come from the screen itself.
Take `COc1ccc2cc3[n+](cc2c1OC)CCc1cc2c(cc1-3)OCO2`: the max response was -27.8%.

Regarding `O=C(N[C@H](CO)[C@H](O)c1ccc([N+](=O)[O-])cc1)C(Cl)Cl`, the max response was 3.1% and 1.36%.

In the case of `CN(C)c1ccc(C(=C2C=CC(=[N+](C)C)C=C2)c2ccc(N(C)C)cc2)cc1`, the Potency is 25.1 µM (active) and 12.6 µM (active).

Turning to `Cc1ncc([N+](=O)[O-])n1CCO`, the max response was -1.04%.

For `Cc1nnc(NS(=O)(=O)c2ccc(N)cc2)s1`, the max response was 4.88%.

Turning to `Cc1ccnc2c1NC(=O)c1cccnc1N2C1CC1`, the max response is -0.463%.

Turning to `N=C(N)c1ccc(OCCCCCOc2ccc(C(=N)N)cc2)cc1`, the max response is -9.35% and -16.5%.

On to `NNC(=O)c1ccncc1`, for which the max response is -4.52%.

On to `Cc1cc(NS(=O)(=O)c2ccc(N)cc2)no1`, for which the max response was 3.89%.

On to `S=P(N1CC1)(N1CC1)N1CC1`, for which the max response was -3.97%.

For `CC(=O)CC(c1ccccc1)c1c(O)c2ccccc2oc1=O` (stereo unspecified), the max response was 12%.

As for `CC[C@H](C)C(=O)O[C@H]1C[C@@H](C)C=C2C=C[C@H](C)[C@H](CC[C@@H]3C[C@@H](O)CC(=O)O3)[C@H]21`, the max response is -3.79%.

`CC(=O)[C@H]1CC[C@H]2[C@@H]3CCC4=CC(=O)CC[C@]4(C)[C@H]3CC[C@]12C`: the max response is -18% and -11.7% and -23.6%.

With `N[C@@H](Cc1ccc(O)c(O)c1)C(=O)O`, the max response was 13.2%.

Take `OC(Cn1cncn1)(Cn1cncn1)c1ccc(F)cc1F`: the max response was 0.0873%.

Consider `CC1=NN(c2ccccc2)C(=O)C1`, for which the max response is -3.99% and -6.22%.

Take `Cc1noc(NS(=O)(=O)c2ccc(N)cc2)c1C`: the max response is -4.33% and -0.699%.

On to `NC(N)=NC(N)=NCCc1ccccc1`, for which the max response was -24.7% and -24.4%.

`O=C(O)c1cc(=O)[nH]c(=O)[nH]1`: the max response was 16.2%.

For `C[C@]12C=CC(=O)C=C1CC[C@@H]1[C@@H]2C(=O)C[C@@]2(C)[C@H]1CC[C@]2(O)C(=O)CO`, the max response is 1.48%.

In the case of `CCc1cc(C(N)=S)ccn1`, the max response was -5.32% and -4.73%.
